Test results as given in PubChem BioAssay (NCATS).
Where “and” joins values, the source holds several entries; their conditions need not be identical. Identical values can stand only once. Records with an inconclusive call do not appear. Entries that show only a call come without a potency. Calls of active or inactive are those of the source. Unless noted, calls come from the whole dose curve.

Assays:
[1] = molecular target: Peroxisome proliferator-activated receptor gamma (Homo sapiens) (UniProt P37231); test: qHTS assay for small molecule antagonists of peroxisome proliferator-activated receptor gamma signaling (AID 588537; active = well fitted inhibition curve with a large enough effect in the signal ratio, with a control signal flat, not every such curve was filed as active; the % refers to the signal ratio; note: potency is the fitted concentration of half-maximal effect)
Procedure, shortened: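 Step one: plate 3000 HEK293 UAS-bla cells per well in medium with 1% stripped serum and hold 6-6.5 h at 37 C. Step two: add compound and 50 nM agonist for 16 h. Step three: CCF4 loading, fluorescence read.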

[2] = qHTS assay for small molecule agonists of retinoid X receptor alpha signaling (AID 588544); details: HEK293T RXRa-UAS-bla, beta-lactamase reporter, 18 h; 530 nm emission
[3] = molecular target: Bile acid receptor (Homo sapiens) (UniProt Q96RI1); test: qHTS assay for small molecule antagonists of farnesoid X receptor signaling (AID 588526)
Procedure, shortened: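 Antagonist mode: titrated compounds tested against chenodeoxycholic acid stimulation (normalized to 50 uM CDCA and DMSO) in GeneBLAzer HEK293T cells for 16 h. Beta-lactamase read by CCF4 fluorescence; IC50 from Hill fits.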

[4] = molecular target: Glucocorticoid receptor (Homo sapiens) (UniProt P04150); test: qHTS assay for small molecule antagonists of glucocorticoid receptor signaling (AID 588533; active = well fitted inhibition curve with a large enough effect in the signal ratio, with a control signal flat, not every such curve was filed as active; the % refers to the signal ratio; note: potency is the fitted concentration of half-maximal effect)
Excerpt: NIH Chemical Genomics Center [NCGC] U.S. Environmental Protection Agency [EPA] National Institutes of Environmental Health Sciences [NIEHS] National Toxicology Program [NTP] NCGC Assay Overview The Glucocorticoid receptor (GR), a nuclear receptor subfamily member and its natural ligands includes […] etc. The GR is a validated drug target for inflammation. GR ligands such as dexamethasone are clinically available as anti-inflammatory drugs. Glucocorticoids implicate a role in carbohydrate, protein and lipid metabolisms and programmed cell death. They are also a component of many chemotherapy regimens for the treatment of leukemias, lymphomas, and myelomas because of their role in the induction of apoptosis.
NCGC Assay Protocol Summary Using a beta-lactamase reporter-gene under control of glucocorticoid response element (GRE), a cell-based assay [CellSensor MMTV-bla HeLa cell line assay developed by Invitrogen] was used to measure GR ligands signaling. CellSensor MMTV-bla HeLa cells were used with assay medium containing 1% charcoal/dextran treated FBS, 0.1 mM NEAA, 1 mM sodium pyruvate and 25mM HEPES. The assay was performed in clear bottom black Greiner 1536-well plates. Library compounds were measured for their ability to inhibit the reporter gene activity. Compounds were screened in a titration series in 1536-well format. […] Data was normalized relative to Dexamethasone control (2 nM, 100%), and DMSO only wells (basal, 0%). Concentration-response titration points for each compound were fitted to the Hill equation yielding concentrations of half-maximal inhibition (IC50) and maximal response (efficacy) values. qHTS protocol for GR beta-lactamase assay in antagonist mode [Step] [Parameter] [Value] [Description] 1. Reagent; 5 uL; 1500 cells/well 2. Incubation; 37 C for 3-5 hrs 3. Compounds; 23 nL; 0.59 nM to 92 uM 4. […] Agonist (Stimulator); 1uL; Dexamethasone at 2 nM (final) concentration 6. Incubation; 37 C for 18 hrs 7. Detection reagent; 1 uL of CCF4-dye 8. Incubation; RT for 2 hrs 9. Detection; Fluorescence; Envision plate reader

[5] = qHTS assay for small molecule antagonists of peroxisome proliferator-activated receptor delta signaling (AID 588535; active = well fitted inhibition curve with a large enough effect in the signal ratio, with a control signal flat, not every such curve was filed as active; the % refers to the signal ratio; note: potency is the fitted concentration of half-maximal effect;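 for max response: cells co-treated with a PPAR-delta agonist as stimulator during compound exposure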); details: HEK293T PPARd-UAS-bla, beta-lactamase FRET ratio, 18 h; 460 nm channel
Procedure, shortened: (§1)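 Cells were seeded at 4000 per well in assay medium containing 2% charcoal/dextran FBS and held 5 hrs at 37 C. Compounds were then added for 18 hrs. CCF4 substrate was applied for 2 hrs at room temperature before fluorescence reading.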

[6] = molecular target: Peroxisome proliferator-activated receptor delta (Homo sapiens) (UniProt Q03181); test: as above
Procedure, shortened: as §1

[7] = molecular target: Vitamin D3 receptor (Homo sapiens) (UniProt P11473); test: qHTS assay for small molecule antagonists of vitamin D receptor signaling (AID 588541); note: potency is the fitted concentration of half-maximal effect
Procedure, shortened: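 VDR-UAS-bla HEK293T cells in 2% charcoal-stripped FBS were stimulated with 1-alpha,25-dihydroxyvitamin D3 (3 nM final) plus compound for 16 h at 37 C. The beta-lactamase CCF4 readout was normalized to 50 nM agonist and DMSO, and Hill fits gave IC50.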

[8] = molecular target: Vitamin D3 receptor (Homo sapiens) (UniProt P11473); test: qHTS assay for small molecule agonists of vitamin D receptor signaling (AID 588543)
Procedure, shortened: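 VDR-UAS-bla HEK293T cells, 2000/well, 2% charcoal-stripped FBS; compound titration 16 h at 37 C; CCF4 beta-lactamase ratio read. Normalized to 50 nM 1-alpha,25-dihydroxyvitamin D3 (100%) and DMSO; Hill fit gives EC50, efficacy.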

[9] = molecular target: Glucocorticoid receptor (Homo sapiens) (UniProt P04150); test: qHTS assay for small molecule agonists of glucocorticoid receptor signaling (AID 588532; active = well fitted curve in the direction sought with a large enough effect in the signal ratio, with a control signal flat; the % refers to the signal ratio); details: HeLa MMTV-bla, beta-lactamase ratio, agonist, 18 h; stronger effect = higher value; percent of dexamethasone control, DMSO zero
Procedure, shortened: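 HeLa GRE-bla reporter cells; 18 h compound exposure at 37 C; 2 h CCF4 loading at room temperature; fluorescence at 460 and 530 nm; EC50 by Hill equation.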

Peroxisome proliferator-activated receptor delta (Homo sapiens), sequence (Q03181 whole entry, looked up): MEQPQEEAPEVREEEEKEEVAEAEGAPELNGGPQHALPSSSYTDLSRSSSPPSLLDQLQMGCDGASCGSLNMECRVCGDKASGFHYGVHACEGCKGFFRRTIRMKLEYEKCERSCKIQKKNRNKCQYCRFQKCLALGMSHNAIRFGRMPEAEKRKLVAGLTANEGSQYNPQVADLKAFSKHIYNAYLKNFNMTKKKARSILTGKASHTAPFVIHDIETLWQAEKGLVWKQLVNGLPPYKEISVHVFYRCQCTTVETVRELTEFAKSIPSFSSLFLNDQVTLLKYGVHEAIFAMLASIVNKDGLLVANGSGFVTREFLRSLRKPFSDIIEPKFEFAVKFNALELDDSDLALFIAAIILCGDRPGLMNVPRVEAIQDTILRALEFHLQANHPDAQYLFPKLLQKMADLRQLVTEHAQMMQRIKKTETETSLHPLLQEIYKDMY
Glucocorticoid receptor (Homo sapiens), sequence (P04150 whole entry, looked up): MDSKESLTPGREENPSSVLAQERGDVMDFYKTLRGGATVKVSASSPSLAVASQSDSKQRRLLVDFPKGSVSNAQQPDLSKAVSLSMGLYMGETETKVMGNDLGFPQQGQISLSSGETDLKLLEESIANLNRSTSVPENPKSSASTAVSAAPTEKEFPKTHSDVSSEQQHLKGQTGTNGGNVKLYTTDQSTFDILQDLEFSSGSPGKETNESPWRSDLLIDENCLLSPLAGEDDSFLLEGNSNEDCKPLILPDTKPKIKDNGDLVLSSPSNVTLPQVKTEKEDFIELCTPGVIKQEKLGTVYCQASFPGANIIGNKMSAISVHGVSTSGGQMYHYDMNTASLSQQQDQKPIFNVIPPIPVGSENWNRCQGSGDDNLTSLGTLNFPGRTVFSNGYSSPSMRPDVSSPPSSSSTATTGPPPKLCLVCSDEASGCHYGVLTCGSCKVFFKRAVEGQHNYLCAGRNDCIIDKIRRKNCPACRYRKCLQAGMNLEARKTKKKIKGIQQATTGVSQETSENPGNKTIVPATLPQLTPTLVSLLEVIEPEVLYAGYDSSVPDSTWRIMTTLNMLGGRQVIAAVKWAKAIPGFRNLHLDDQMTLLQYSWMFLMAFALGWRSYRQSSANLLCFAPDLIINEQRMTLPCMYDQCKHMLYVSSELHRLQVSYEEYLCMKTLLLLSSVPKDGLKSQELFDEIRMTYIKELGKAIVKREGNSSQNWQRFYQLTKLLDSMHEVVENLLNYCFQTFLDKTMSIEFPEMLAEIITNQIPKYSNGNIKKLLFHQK
Bile acid receptor (Homo sapiens), sequence (Q96RI1 whole entry, looked up): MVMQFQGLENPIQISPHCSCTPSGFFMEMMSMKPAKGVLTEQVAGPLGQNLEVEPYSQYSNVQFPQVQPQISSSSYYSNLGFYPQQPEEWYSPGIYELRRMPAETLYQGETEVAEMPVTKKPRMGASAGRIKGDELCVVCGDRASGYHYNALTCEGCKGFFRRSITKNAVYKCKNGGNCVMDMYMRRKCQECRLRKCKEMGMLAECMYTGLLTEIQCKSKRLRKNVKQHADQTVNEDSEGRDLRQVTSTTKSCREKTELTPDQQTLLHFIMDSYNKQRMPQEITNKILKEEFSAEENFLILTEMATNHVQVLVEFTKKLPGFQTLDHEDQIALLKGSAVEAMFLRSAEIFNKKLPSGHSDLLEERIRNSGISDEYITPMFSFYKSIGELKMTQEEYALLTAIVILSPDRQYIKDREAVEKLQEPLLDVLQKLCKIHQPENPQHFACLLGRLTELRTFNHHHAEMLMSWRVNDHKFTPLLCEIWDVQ
Peroxisome proliferator-activated receptor gamma (Homo sapiens), sequence (P37231 whole entry, looked up): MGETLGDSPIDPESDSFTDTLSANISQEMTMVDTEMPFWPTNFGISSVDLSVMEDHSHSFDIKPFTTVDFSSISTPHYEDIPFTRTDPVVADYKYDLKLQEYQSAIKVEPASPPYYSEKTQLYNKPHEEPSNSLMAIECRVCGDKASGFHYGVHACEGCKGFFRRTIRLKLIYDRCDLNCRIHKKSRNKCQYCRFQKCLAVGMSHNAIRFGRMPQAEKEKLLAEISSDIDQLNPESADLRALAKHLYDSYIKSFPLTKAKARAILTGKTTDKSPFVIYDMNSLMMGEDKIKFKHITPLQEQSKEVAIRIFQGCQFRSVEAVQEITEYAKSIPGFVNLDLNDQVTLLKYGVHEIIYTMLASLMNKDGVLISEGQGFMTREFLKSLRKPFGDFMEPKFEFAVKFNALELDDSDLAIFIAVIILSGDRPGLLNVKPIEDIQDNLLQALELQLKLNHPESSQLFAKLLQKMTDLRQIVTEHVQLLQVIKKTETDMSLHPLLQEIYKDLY

**Q.** Which results are given for CC(O)(P(=O)(O)O)P(=O)(O)O?
**A.** Potency [1]: inactive; max response [2]: -19.3%

**Q.** With CN(C)C(=S)SC(=S)N(C)C as the compound, how does the Potency [3] read?
**A.** inactive

**Q.** What about the Potency [4] of the same compound?
**A.** inactive

**Q.** What about the max response [5] of the same compound?
**A.** 6.78%

**Q.** And the Potency [6]?
**A.** inactive

**Q.** What about the Potency [1] of the same compound?
**A.** inactive

**Q.** And the Potency [7]?
**A.** inactive

**Q.** And the outcome [8]?
**A.** inactive

**Q.** And the max response [2]?
**A.** 0.136%

**Q.** For O=C(O)CCCCC(=O)O, which Potency [3] is on record?
**A.** inactive

**Q.** And the activation [9]?
**A.** 6.23% (inactive)

**Q.** And the Potency [4]?
**A.** inactive

**Q.** And the Potency [1]?
**A.** inactive

**Q.** And the Potency [7]?
**A.** inactive

**Q.** And the outcome [8]?
**A.** inactive

**Q.** And the max response [2]?
**A.** -28.1%

**Q.** With Oc1c(I)cc(Cl)c2cccnc12 as the compound, how does the Potency [4] read?
**A.** 28.2 µM (active)

**Q.** What about the outcome [8] of the same compound?
**A.** inactive

**Q.** What does the source list for Nc1ccc(C(=O)O)cc1?
**A.** Potency [3]: inactive; activation [9]: -1.78% (inactive); Potency [4]: inactive; max response [5]: 41.6%; Potency [6]: inactive; Potency [1]: inactive; max response [2]: 0.621%

**Q.** Which Potency [1] does the source give for O=C1OC(c2ccc(O)cc2)(c2ccc(O)cc2)c2ccccc21 here?
**A.** 39.8 µM (active)

**Q.** What about the Potency [7] of the same compound?
**A.** inactive

**Q.** What about the outcome [8] of the same compound?
**A.** inactive

**Q.** What about the max response [2] of the same compound?
**A.** 14.6% and 3.81%

**Q.** Which outcome [8] does the source give for CC(C)(C)CC(C)(C)c1ccc(OCCOCC[N+](C)(C)Cc2ccccc2)cc1 here?
**A.** inactive

**Q.** With COc1cccc2c1C(=O)c1c(O)c3c(c(O)c1C2=O)C[C@@](O)(C(C)=O)C[C@@H]3O[C@H]1C[C@H](N)[C@H](O)[C@H](C)O1 as the compound, how does the Potency [7] read?
**A.** 8.91 µM (active)

**Q.** For CC(=O)Oc1ccc(C(c2ccc(OC(C)=O)cc2)c2ccccn2)cc1, which Potency [7] is on record?
**A.** inactive

**Q.** And the outcome [8]?
**A.** inactive

**Q.** For O=c1ccc2ccccc2o1, which Potency [3] is on record?
**A.** inactive

**Q.** What about the Potency [1] of the same compound?
**A.** inactive

**Q.** And the max response [2]?
**A.** -0.417% and -9.49%

**Q.** With COC1=CC(=O)C[C@@H](C)[C@]12Oc1c(Cl)c(OC)cc(OC)c1C2=O as the compound, how does the activation [9] read?
**A.** -8.46% (inactive)

**Q.** And the outcome [8]?
**A.** inactive

**Q.** With NC(=NCCCCCCN=C(N)/N=C(\N)Nc1ccc(Cl)cc1)/N=C(\N)Nc1ccc(Cl)cc1 as the compound, how does the activation [9] read?
**A.** -3.44% (inactive) and 1.22% (inactive)

**Q.** And the Potency [1]?
**A.** inactive

**Q.** What does the source list for COc1cccc2c1C(=O)c1c(O)c3c(c(O)c1C2=O)C[C@@](O)(C(=O)CO)C[C@@H]3O[C@H]1C[C@H](N)[C@H](O)[C@H](C)O1?
**A.** max response [5]: -92.6%; Potency [6]: 1.41 µM (active); outcome [8]: inactive
